# Measured values as given in PubChem BioAssay (Tox21).
# Inconclusive results are not listed. A number with no mark means an inactive call. The source made the active and inactive calls. Calls come from the whole dose curve; as a rule, active = well fitted inhibition curve with a large enough effect in the signal ratio in the repeat runs (not every such curve was filed as active); inconclusive = weak or mixed curves, or effect the other way; inactive = no such curve, though single readings can be large or run the other way; the % refers to the signal ratio.
# Biological target: Glucocorticoid receptor (Homo sapiens) (UniProt P04150)
# Sequence (P04150 whole entry, looked up): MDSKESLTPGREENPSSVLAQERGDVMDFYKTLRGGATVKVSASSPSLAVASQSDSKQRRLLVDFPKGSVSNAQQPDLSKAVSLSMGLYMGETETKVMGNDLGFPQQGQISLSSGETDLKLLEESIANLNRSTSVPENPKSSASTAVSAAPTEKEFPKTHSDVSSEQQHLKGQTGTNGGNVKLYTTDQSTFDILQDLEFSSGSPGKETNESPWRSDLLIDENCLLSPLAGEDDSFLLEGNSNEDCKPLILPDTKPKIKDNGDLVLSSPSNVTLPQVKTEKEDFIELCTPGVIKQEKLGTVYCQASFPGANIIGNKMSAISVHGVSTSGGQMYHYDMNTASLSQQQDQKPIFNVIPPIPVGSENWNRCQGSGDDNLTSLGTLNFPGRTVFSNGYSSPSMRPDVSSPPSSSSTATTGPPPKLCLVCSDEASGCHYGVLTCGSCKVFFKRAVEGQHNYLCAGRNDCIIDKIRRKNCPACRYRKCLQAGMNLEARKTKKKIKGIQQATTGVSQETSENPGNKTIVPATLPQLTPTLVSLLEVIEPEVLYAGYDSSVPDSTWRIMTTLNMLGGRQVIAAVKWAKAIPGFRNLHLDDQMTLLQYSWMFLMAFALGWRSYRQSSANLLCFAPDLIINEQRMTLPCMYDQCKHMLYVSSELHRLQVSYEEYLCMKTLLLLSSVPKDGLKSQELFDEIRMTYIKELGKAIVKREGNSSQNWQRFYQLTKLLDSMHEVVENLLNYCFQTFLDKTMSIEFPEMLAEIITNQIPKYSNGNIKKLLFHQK
# Assay: qHTS assay to identify small molecule antagonists of the glucocorticoid receptor (GR) signaling pathway (AID 720692)
# Details: GR-bla HeLa, beta-lactamase FRET ratio, dexamethasone-stimulated, 18 h; series mostly up to 58.5 µM; activity change, negative = inhibition: at the top concentration
# Excerpt: U.S. Tox21 Program National Center for Advancing Translational Sciences [NCATS] NIH Chemical Genomics Center [NCGC] U.S. Environmental Protection Agency [EPA] National Institutes of Environmental Health Sciences [NIEHS] National Toxicology Program [NTP] U.S. Food and Drug Administration [FDA] Tox21 Assay Overview: The Glucocorticoid receptor (GR) is one of the members of the nuclear receptor family of ligand-dependent transcription factors. GR plays a critical role in carbohydrate, protein and lipid metabolisms and programmed cell death. CellSensor GR-bla HeLa cell line (Invitrogen) contains a beta-lactamase reporter gene under the control of the glucocorticoid response element stably integrated into HeLa cells, a cervical cancer cell line that expresses glucocorticoid receptor. The activation of the reporter gene under culture conditions can be detected by fluorescence intensity. This cell line has been used to screen the Tox21 10K compound library and to identify the compounds that inhibit the GR signaling.
# Tox21 Assay Protocol Summary: The GR-bla HeLa cells were dispensed at 1500 cells/5 ul/well in 1536-well black wall/clear bottom plates using a Multidrop Combi (ThermoFisher Scientific, Waltham, MA) dispenser. After the assay plates were incubated at a 37 C/5% CO2 incubator for 4 hours, 23 nL of compounds dissolved in DMSO, positive controls or DMSO only was transferred to the assay plate by a pintool station (Kalypsys, San Diego, CA), followed by addition of 1 uL of dexamethasone (5 nM, final concentration in the well). The plates were incubated at 37 C for 18 hours. After 1 uL of LiveBLAzerTM B/G FRET substrate was added using a Flying Reagent Dispenser (Aurora Discovery, San Diego, CA), the plates were incubated at room temperature for 2 hours, and fluorescence intensity was measured by an Envision plate reader (PerkinElmer, Shelton, CT).
# % is set by controls: 0 for no effect and ±100 for the full control effect; potency is the fitted concentration of half-maximal effect.
SMILES,"activity change, negative = inhibition",Potency
CCC(C)c1cc(C(C)(C)C)c(O)c(C(C)(C)C)c1 (stereo not given),-12.1%,
Cc1cccc(C)c1NC(=O)CN(CC(=O)O)CC(=O)O,-4.08%,
Cc1cccc(C)c1OCC(=O)N[C@@H](Cc1ccccc1)[C@@H](O)C[C@H](Cc1ccccc1)NC(=O)[C@H](C(C)C)N1CCCNC1=O,,23.9 µM (active)
CCCCCCCC#N,6.36%,
CCCCCCCC/C=C\CCCCCCCC(=O)OCC,-10.3%,
CN(Cc1ccc(C(C)(C)C)cc1)Cc1cccc2ccccc12,,inactive
Nc1cccc(S(=O)(=O)c2cccc(N)c2)c1,-27.4%,
CCN(CC)CCOC(=O)C(c1ccccc1)C1CCCCC1 (stereo not given),-14.1%,
CCCCNc1ccc(C(=O)OCCOCCOCCOCCOCCOCCOCCOCCOCCOC)cc1,28.9% [at 27 µM],
CCCCC(CC)COC(=O)CCCCCCCCC(=O)OCC(CC)CCCC (stereo not given),-0.21%,
c1cc(CCCc2ccncc2)ccn1,-17.3%,
CCOC(=O)c1cccnc1,-0.972%,
N=c1ccn2c(n1)O[C@H]1[C@H](O)[C@@H](CO)O[C@H]12,2.14%,
O=C1C(O)=C(O)C(=O)C(O)=C1O,-0.433%,
CCCCCCCN,-10.9% [at 78.9 µM],
C=CCOc1ccccc1OCC(O)CNC(C)C (stereo not given),-8.77% [at 27 µM],
CCCCc1ncc(/C=C(\Cc2cccs2)C(=O)O)n1Cc1ccc(C(=O)O)cc1,2.46%,
OCc1cc(C(O)CNCCCCCCOCCCCc2ccccc2)ccc1O (stereo not given),-29.7%,
C=CC1CC2C=CC1C2 (stereo not given),-0.165%,
CCO[C@H](Cc1ccc(OCCc2ccc(OS(C)(=O)=O)cc2)cc1)C(=O)O,9.06%,

SMILES,"activity change, negative = inhibition",Potency
Cc1c(N)cccc1[N+](=O)[O-],-7.27% [at 78.9 µM],
CCCCCCCCO[C@@H]1O[C@H](CO)[C@@H](O)[C@H](O)[C@H]1O,0.908%,
Cc1[nH]c(C)c(Cl)c(=O)c1Cl,-0.0841%,
CCC(C)(C)CC,-16.6% [at 78.9 µM],
CC1OC(=O)C(C)OC1=O (stereo not given),4.43%,
C[Si](C)(CCCN)O[Si](C)(C)CCCN,-1.38%,
O=C(O)CC(=O)C(=O)O,0.123% [at 78.9 µM],
COc1cc(Cl)c(OC)cc1N,1.98%,
C[C@@H](c1ncncc1F)C(O)(Cn1cncn1)c1ccc(F)cc1F (stereo not given in full),-7.23%,
CC(=O)c1cccc([N+](=O)[O-])c1,-0.997%,
CC(=O)NO,-2.14%,
OCCNCc1ccccc1,2.14%,
CN(C)C(=O)NC1(c2ccccc2)CCN(CC[C@@]2(c3ccc(F)c(F)c3)CN(C(=O)c3ccccc3)CCO2)CC1,-12.5%,
NC(N)=NCCC[C@H](N)C(=O)O,5.46%,
c1ccc(CNCCNCc2ccccc2)cc1,-5.96%,
C[C@H](CCC(=O)O)[C@H]1CC[C@H]2[C@@H]3CC[C@@H]4C[C@H](O)CC[C@]4(C)[C@H]3C[C@H](O)[C@]12C,,49.1 µM (active)
O=C1CCCCCCCCCCCC(=O)OCCO1,8.46%,
COC(=O)c1ccc(I)cc1S(=O)(=O)NC(=O)Nc1nc(C)nc(OC)n1,-0.605%,
CC[N+]1(CC)CCC(=C(c2ccccc2)c2ccccc2)C1C (stereo not given),-1.29%,
CC(=O)c1ccc2c(c1)N(CCCN1CCC(CCO)CC1)c1ccccc1S2,10.7% [at 27 µM],
